This is part of a sample that, as a whole, favours compounds with a hit. Of some 79,000 tested, about 15% had one in any assay. The source made the active and inactive calls. Cut-off read from the data, not from the text of the source: active = growth inhibition above about 70%; inactive = the rest.
Columns and labels:
[1] = NCI Yeast Anticancer Drug Screen. Data for the rad50 strain (AID 155);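 note: 0% = growth of vehicle-only cultures of the same strain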; details: S. cerevisiae rad50 strain growth inhibition; at 50.0 µM; stronger effect = higher value
In short: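 Compounds were tested on a yeast strain with an engineered DNA damage repair alteration; the reported value is growth inhibition normalised to vehicle treatment.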

[2] = NCI Yeast Anticancer Drug Screen. Data for the mec2-1 strain (AID 157); details: S. cerevisiae mec2-1 strain, at 50.0 µM, stronger effect = higher value
In short: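 Growth inhibition is read against vehicle-treated controls after compound exposure of the mec2-1 yeast strain, which is defective in DNA damage repair or cell cycle control.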

[3] = NCI Yeast Anticancer Drug Screen. Data for the sgs1 mgt1 strain (AID 161);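 note: 0% = growth of cultures given vehicle only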; details: S. cerevisiae sgs1 mgt1 strain, at 50.0 µM, stronger effect = higher value
In short: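 Growth of a repair-deficient yeast mutant was monitored after compound treatment and expressed as inhibition relative to vehicle-treated cultures.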

[4] = NCI Yeast Anticancer Drug Screen. Data for the cln2 rad14 strain (AID 165);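 note: 0% = growth equal to vehicle treated cultures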; details: S. cerevisiae cln2 rad14 strain, at 50.0 µM, stronger effect = higher value
In short: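 Growth inhibition, relative to vehicle-treated controls, is the read-out. The test organism is a yeast strain with defined genetic alterations, cln2 rad14.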

[5] = NCI Yeast Anticancer Drug Screen. Data for the bub3 strain (AID 167); details: S. cerevisiae bub3 mutant strain, at 50.0 µM, stronger effect = higher value
In short: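 Growth of a checkpoint-deficient yeast mutant is measured after compound exposure. Values represent inhibition relative to vehicle.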

[6] = NCI Yeast Anticancer Drug Screen. Data for the mlh1 rad18 strain (AID 175); details: S. cerevisiae mlh1 rad18 strain growth inhibition; at 50.0 µM; stronger effect = higher value
In short: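 Cells of a genetically altered yeast strain, deficient in DNA damage repair, were treated with compound. Their growth was then compared with that of vehicle-treated cultures to give inhibition.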

Measured: growth inhibition

O=C(CC1Sc2ccccc2NC1=O)Nc1cc(Cl)ccc1Cl (stereo unspecified)
inactive: [1] -2.6% | [2] -18.3% | [3] -4.55% | [4] 25.3% | [5] 8.7% | [6] -1.45%

O=C(O)CNC1=NCCN1
inactive: [1] -0.8% | [2] 2.5% | [3] -8.4% | [4] -41.4% | [5] -24.1% | [6] -3.2%

CCOC(=O)C(c1ccsc1)C(C(=O)OCC)c1cccs1 (stereo unspecified)
inactive: [1] 3.3% | [2] 23.1% | [3] -4.95% | [4] -3.35% | [5] 25.6% | [6] 17%

CC1(C)OC(=O)CC1CCN (stereo unspecified)
inactive: [1] -0.75% | [2] -13.5% | [3] -7.05% | [4] -30.9% | [5] 14.9% | [6] 13.2%

Nc1nc(SCc2ccccc2[N+](=O)[O-])c2[nH]cnc2n1
inactive: [1] 29.2% | [2] 22.2% | [3] 16.2% | [4] 14.1% | [5] 45.4% | [6] 34%

COC1OC(CO)C(O)C(NC(=O)[C@H](Cc2ccccc2)NC(=O)OCc2ccccc2)C1O (stereo partly specified)
inactive: [1] 16.6% | [2] 0.75% | [3] 0.95% | [4] 8.65% | [5] 0.45% | [6] 14%

CN(C)CC(O)C(=O)O (stereo unspecified)
inactive: [1] -12.7% | [2] 20.4% | [3] -5.6% | [4] 7.45% | [5] 3.7% | [6] -13.8%

COc1ccc(-c2cc(=O)c3cccnc3[nH]2)cc1
inactive: [1] 30.1% | [2] 12.9% | [3] 32.4% | [4] 0.7% | [5] 12.2% | [6] 21.1%

NC(=O)N/N=C/c1cccc([N+](=O)[O-])c1
inactive: [1] -7% | [2] 27.8% | [3] -5.9% | [4] -32.5% | [5] 25.6% | [6] 0%

COC(=O)C1=NC(=S)N=C(C(=O)OC)C1(C)C(=O)c1ccc(Cl)cc1
inactive: [1] -2.55% | [2] 2.65% | [3] -14.9% | [4] 17.2% | [5] 2.75% | [6] 4.35%

COc1ccccc1OCc1nnc(SCC(=O)O)n1-c1ccccc1
inactive: [1] 3.75% | [2] 3.4% | [3] 2.45% | [4] 11.6% | [5] 8.4% | [6] 27.9%

FS(F)(F)(F)(F)c1cccc(NC(=S)SCc2ccc3c(c2)OCO3)c1
active: [1] 97.6% | [2] 99% | [3] 98.8% | [4] 99.3% | [5] 98.8% | [6] 98.3%

Cc1cc(C)nc(NS(=O)(=O)c2ccc(NC(=O)c3ccc(Cl)c4c(Nc5ccc(S(=O)(=O)Nc6nc(C)cc(C)n6)cc5)c5ccccc5nc34)cc2)n1
inactive: [1] 28.1% | [2] 41.3% | [3] 27.8% | [4] 34.2% | [5] 27.8% | [6] 30.4%

O=C(NC(=S)c1ccccc1)Nc1ccccc1
inactive: [1] 2.1% | [2] 37.5% | [3] 6.85% | [4] -8.85% | [5] 24.4% | [6] 18.9%

CN(CCN(C)C(=O)CCn1cc(F)c(=O)[nH]c1=O)C(=O)CCn1cc(F)c(=O)[nH]c1=O
inactive: [1] 26.1% | [2] 18.2% | [3] 50.4% | [4] 18.1% | [5] 3.05% | [6] 29.9%

CC(=O)Nc1ccc(N=Nc2cccc(C)c2)cc1C
inactive: [1] -1.6% | [2] -1.6% | [3] 10.1% | [4] -13.1% | [5] 2.4% | [6] -7.2%

CNC(=O)C1CCC(=O)N1Cc1c[nH]c2ccccc12 (stereo unspecified)
inactive: [1] -4.6% | [2] -8.65% | [3] -1.75% | [4] 2.25% | [5] 8.75% | [6] -5.45%

CNC(=O)NNC(=O)NC
inactive: [1] -45.1% | [2] -24.6% | [3] -24.6% | [4] -27.6% | [5] -15.7% | [6] -6.05%

N[C@@H]1c2c(csc2Br)C(=O)[C@@H]1O
inactive: [1] -5.25% | [2] -6.55% | [3] 13.3% | [4] -6.8% | [5] 0.8% | [6] -14.6%

CCSc1n[nH]c(=O)nc1NN
inactive: [1] -0.35% | [2] -3.85% | [3] -28.4% | [4] -60% | [5] -19.2% | [6] -2.75%

Cc1ccc(S(=O)(=O)Nc2ccccc2C(=O)c2ccc(C)c(C)c2)cc1
inactive: [1] 4.1% | [2] -7.15% | [3] -9.9% | [4] -41% | [5] -40.9% | [6] 23.9%

NNC(=O)c1n[nH]n(N)c1=S
inactive: [1] 22.6% | [2] 25.1% | [3] 10.9% | [4] -8.65% | [5] -8.65% | [6] 24.2%

COC(CN1C(=O)CSC1=S)OC
inactive: [1] 10.8% | [2] -1.65% | [3] 27.1% | [4] 17.2% | [5] 29.1% | [6] -6.8%

[O-]/[N+](=C\c1ccccc1)[C@H](COCc1ccccc1)c1ccccc1
inactive: [1] -21.8% | [2] -17.1% | [3] -23.8% | [4] -13.5% | [5] -2.75% | [6] -5.5%

O=C(CCl)Nc1cc2ccccc2c2ccccc12
inactive: [1] 0.65% | [2] -23.6% | [3] -10.9% | [4] 1.6% | [5] 9.6% | [6] 8.6%

CC1(C)OC(C2SCCS2)C2OC(=O)C(O[Si](C)(C)C(C)(C)C)C2O1 (stereo unspecified)
inactive: [1] 18.2% | [2] 16.2% | [3] 2.75% | [4] 0.9% | [5] -2.6% | [6] -1.5%

O=S1c2ccccc2Sc2ccccc21
inactive: [1] 2.65% | [2] -8.4% | [3] -5.05% | [4] 1.6% | [5] -2% | [6] -2.25%

O=c1oc2ccc3ccccc3c2c(-c2ccc(O)cc2)c1-c1ccccc1
active: [1] 98.7% | [2] 98.5% | [3] 98.9% | [4] 97.2% | [5] 98.2% | [6] 98.7%

C/C=C/C(=O)NN
inactive: [1] 13.3% | [2] 7.85% | [3] -4.65% | [4] -21.2% | [5] -2.9% | [6] 25.8%

CN(C)CCSc1nc2ccccc2s1
inactive: [1] 7.6% | [2] 6.55% | [3] 28.7% | [4] 13.3% | [5] -16.6% | [6] 31.1%

CCOC(=O)NC1OC(C(N)=O)C(O)C(O)C1O (stereo unspecified)
inactive: [1] 2.25% | [2] -5.7% | [3] 3.4% | [4] -33.3% | [5] 4.5% | [6] 1.4%

Cc1ccc(NC(=O)CC2C(=O)Nc3ccccc3S2(=O)=O)c(C)c1 (stereo unspecified)
inactive: [1] -24.6% | [2] -24.8% | [3] -6.8% | [4] 20.6% | [5] -2.85% | [6] -10.6%

[Cl][Pd][Cl].[NH-]CC1(C[NH-])CCCCC1
inactive: [1] 3.5% | [2] -1.1% | [3] 3.75% | [4] -64.2% | [5] 7.7% | [6] 5.95%

CCOC(=O)c1ccc(Cl)cc1
inactive: [1] -14% | [2] -16.8% | [3] -25.1% | [4] -23.8% | [5] -30.8% | [6] -25.1%

NC1C([O-])OC(CO)C(O)C1O.O=C1OC(C(O)CO)C([O-])=C1[OH2+].[Cu+2] (stereo unspecified)
inactive: [1] -0.4% | [2] -0.15% | [3] -19.6% | [4] -8.25% | [5] -1.55% | [6] -12.8%

COc1cc(C)c(OC)c(C/C=C(\C)CC2=C(CC(C)(C)O)C(=O)[C@]3(C)CCC[C@]3(C)C2)c1
inactive: [1] 33.6% | [2] 25.8% | [3] 13.7% | [4] 4.35% | [5] 16.5% | [6] 12.4%

CCc1c(CNc2ccc(C(=O)NC(CC(=O)O)C(=O)O)cc2)ccc2nc(N)nc(N)c12 (stereo unspecified)
inactive: [1] 5.5% | [2] -0.5% | [3] 11.9% | [4] 2.85% | [5] -4% | [6] 5.6%

COc1ccc(N2C(=O)CSC2=S)cc1
inactive: [1] 58.6% | [2] 0% | [3] 24.1% | [4] -9.15% | [5] -4.85% | [6] 33.1%

CC(=O)Nc1nc(Cl)c2cc[nH]c2n1
inactive: [1] -1.05% | [2] 2.5% | [3] -5.5% | [4] -10.3% | [5] -11.9% | [6] -11.6%

C=C(C)C#CCN(CCO)C(C)C
inactive: [1] -7.45% | [2] -30.3% | [3] -12.9% | [4] 9.2% | [5] -19.4% | [6] 4.75%

N#CC(/C(=N\NC(N)=S)C(=O)NC1C2CC3CC(C2)CC1C3)c1ccc(Cl)cc1 (stereo unspecified)
inactive: [1] 29.2% | [2] 10.2% | [3] 19.8% | [4] 10.1% | [5] 15.4% | [6] 25.4%

— PubChem BioAssay (NCI)
